Results with a measured potency or affinity are listed apart. Results filed as inconclusive are left out. A number with no mark means an inactive call.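 How the source made its calls: active means luminescence drop in HepG2 cells whose fitted half-effect dose is at most twice the top valid dose; inconclusive means flat curve with 30 to 70% signal loss, or unreliable fit; inactive means the rest.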

The nature of this assay: HepG2 hepatoma cell viability loss – plate reader, dry powder, cytotoxicity control, dose response (AID 651947). To be noted: ATP luminescence (CellTiter-Glo), 48 h, hits give low values; at 26 µM unless noted.
As to `FC(F)(F)c1cccc(CSc2nnc(-c3ccccc3)o2)c1`, the max activity was -34.6% [at 1.6 µM].
As for `Fc1ccccc1-c1nnc(SCc2ccccc2)o1`, the figure is -29.8% [at 0.195 µM].
The figure for `COCCSc1nnc(-c2ccccc2)o1` is 27.8% [at 0.195 µM]; for `COc1ccc(-c2nnc(SCc3ccccn3)o2)cc1` it is -23.2% [at 1.6 µM].
Consider `O=S(=O)(Cc1ccccc1)c1nnc(-c2ccccc2)o1`, for which the max activity is -24.8%.
Take `c1ccc(Cn2cc(CSc3nnc(C4CCC4)o3)nn2)cc1`: the max activity is -18.3% [at 0.38 µM].
As for `c1ccc(-c2nnc(SCCN3CCOCC3)o2)cc1`, the figure is -7.63% [at 0.38 µM]; as for `COc1cccc(CSc2nnc(-c3ccccc3)o2)c1`, 25.7%; as for `c1ccc(CCc2nnc(SCc3ccccc3)o2)cc1`, 22.3% [at 3 µM].
The figure for `c1ccc(-c2nnc(SCc3ccncc3)o2)cc1` is -21.6% [at 0.38 µM]; for `O=S(Cc1cn(-c2ccccc2)nn1)c1nnc(-c2ccc(Cl)cc2)o1` (stereo not given) it is -41.8% [at 12 µM]; for `c1ccc(CSc2nnc(C3CCCC3)o2)cc1` it is -59.1% [at 6 µM].
Regarding `c1ccc(CSc2nnc(-c3cccs3)o2)cc1`, the max activity is -27.2% [at 12 µM].
As for `CS(=O)(=O)c1ccccc1-c1nnc(SCc2ccccc2)o1`, the figure is 22.6% [at 3 µM].
As for `c1ccc(CSc2nnc(-c3cccnc3)o2)cc1`, the figure is -26.9% [at 0.8 µM]; as for `N#Cc1cccc(-c2nnc(SCc3ccccc3)o2)c1`, 15.2%.
With `CS(=O)(=O)c1ccccc1CSc1nnc(-c2ccccc2)o1`, the max activity is -12.5% [at 12 µM].
The figure for `Cc1nnc(SCc2ccccc2)o1` is -55.2% [at 0.195 µM]; for `CS(=O)(=O)c1cccc(CSc2nnc(-c3ccccc3)o2)c1` it is -12.6% [at 0.38 µM].
Take `c1ccc(CSc2nnc(-c3cccnc3)o2)nc1`: the max activity was -43.9%.
As for `Fc1cccc(CSc2nnc(-c3ccccc3)o2)c1`, the figure is -9.21% [at 12 µM].
As for `Clc1cccc(CSc2nnc(-c3ccccc3)o2)c1`, the figure is -32.2% [at 0.195 µM]; as for `c1ccc(CNCCSc2nnc(-c3ccccc3)o2)cc1`, -50.5% [at 1.6 µM]; as for `Cc1ccc(-c2nnc(SCc3ccccn3)o2)cc1`, -42.6% [at 0.38 µM].
In the case of `c1ccc(Cn2cc(CSc3nnc(-c4ccccc4)o3)nn2)cc1`, the max activity is -41.8%.
With `c1ccc(CSc2ncc(-c3ccccc3)o2)cc1`, the max activity is -32.2% [at 0.195 µM].
As for `Brc1cccc(-c2nnc(SCc3ccccn3)o2)c1`, the max activity was -18% [at 1.6 µM].
As for `COc1cccc(-c2nnc(SCc3ccccc3)o2)c1`, the max activity was 22.1% [at 12 µM].
As for `CSc1nnc(-c2ccccc2)o1`, the figure is -44.9% [at 60 µM].
Take `COc1ccccc1CSc1nnc(-c2ccccc2)o1`: the max activity was -56.1% [at 6 µM].
As to `FC(F)(F)c1ccccc1-c1nnc(SCc2ccccc2)o1`, the max activity is 15.6% [at 1.6 µM].
With `Clc1cccc(-c2nnc(SCc3ccccc3)o2)c1`, the max activity was -48.3% [at 3 µM].
As for `c1ccc(-c2nnc(SC(c3ccccc3)c3ccccc3)o2)cc1`, the figure is -33% [at 0.8 µM]; as for `Cc1cccc(CSc2nnc(-c3ccccc3)o2)c1`, -51.5% [at 0.195 µM].
With `CC1(O)CN(CCSc2nnc(-c3ccccc3)o2)C1`, the max activity was -33.4% [at 0.195 µM].

Values taken from PubChem BioAssay AID651947 (Broad Institute, 2012).
